This is a sample that favours compounds with a hit; in the whole collection about 0.52% have one here.
Sa growth inh = blocks Staphylococcus aureus growth. S. aureus RN4220 growth, OD600, 20 h, 42 °C; stronger effect = lower value. relative growth, % (test concentration not listed). actives 0.53% (n = 170,000). AID 720641;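 active = relative growth at most 50% at the other temperature and 20+ points below 30 °C, or under 10% at both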
S aureus helic = blocks Staphylococcus aureus DNA helicase. purified S. aureus helicase, fluorescence unwinding assay. inhibition, % (no concentration beside the values). actives 0.05% (n = 120,000); in the data active = inhibition above about 25%, passing the limit was not always enough;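 note: 0% = mean of negative control wells and 100% = mean of positive control wells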
* = called active by the depositor; . = no result shown; ! = not active in a repeat.

SMILES	Sa growth inh	S aureus helic
C(=N\n1cnnc1)/c1ccc(N(c2ccccc2)c2ccccc2)cc1	1.4*	13
CC1=CC(C)=NC2Nc3c(C)cc(C)cc3C(=N)C12 (stereo not given)	85	66*
Cc1ccc(NC(=O)c2sc(=S)n3c2[nH]c(=O)c2ccccc23)c(C)c1	4.6*	.
CCOC(=O)N1CCC(NC(=O)c2cc3cc4ccc(OC)cc4nc3o2)CC1	93	-31
On1c(-c2ccccc2)cc2ccccc21	1.6*	3
Nc1cccnc1Nc1ccccc1	6.4*	-62
CC1(C)S[C@@H]2[C@H](NC(=O)C(C(=O)O)c3ccccc3)C(=O)N2[C@H]1C(=O)O (stereo not given in full)	0.0*	.
O=C(Cc1ccccc1F)N1CCC(c2nc3c(nnn3Cc3ccc(F)cc3)c(=O)[nH]2)CC1	68	.
O=C(NCCc1cn2ccccc2n1)c1cccs1	90	4
COc1cc(C2c3c(-c4cc(C)ccc4O)n[nH]c3C(=O)N2Cc2ccco2)cc(OC)c1OC (stereo not given)	107	.
O=C(Nc1cccc(Br)c1)Nc1nc2c(s1)CCCCCC2	37*	.
CN1C(=O)CC(=O)N(C)c2cc(S(=O)(=O)N(C)Cc3ccccc3)ccc21	-1.7*	.
Cc1cccc(C(=O)Nc2nc3c(s2)CCCC3)c1	83	.
CC1(C)CC2CC(C)(CN2C(=O)CSc2nc3ccccc3o2)C1 (stereo not given)	99	2
Cc1c(CN(C)C)c2c(n1Cc1ccccc1)C(=O)c1ccc(Br)cc1-2	93	14
COc1nc(OC)nc(N2CCN(c3cc(C)ccc3C)CC2)n1	92	7
CC1Cc2ccccc2N1C(=O)Nc1c[nH]c2ccccc12 (stereo not given)	15	3
O=c1cc(-c2ccccc2)cc(-c2ccccc2)n1O	79	.
CCC(C)S(=O)(=O)c1oc(-c2cccs2)nc1S(=O)(=O)c1ccccc1 (stereo not given)	3.7*	.
CCc1ccc(NC(=O)Cn2nc(-n3cccc3)c3c(C)cc(C)nc32)cc1	101	7
Cc1noc(C)c1NC(=O)Nc1cc(C(F)(F)F)cc(C(F)(F)F)c1	5.2*	-41
CC(C(=O)NCc1ccc2c(c1)OCO2)C1Sc2ccccc2NC1=O (stereo not given)	107	8
COc1ccc(-c2ccnc(SC)n2)cc1	129	.
O=C(Nc1c[nH]c2ccccc12)N1CCCc2ccccc21	37	11
COc1ccc(C2=Nn3c(nc4sc5c(c4c3=O)CCCC5)SC2)cc1	103	.
SMILES	Sa growth inh	S aureus helic
COc1cccc2c(=O)cc(C)[nH]c12	91	5
O=S(=O)(c1ccccc1)c1nc(-c2cccs2)oc1N1CCCCC1	106	.
CC1=C(C(=O)O)N2C(=O)[C@@H](NC(=O)[C@H](N)c3ccccc3)[C@H]2SC1	92	.
CCOC(=O)c1cccc2c1-c1ccccc1C2=O	82	.
Cc1ccc(S(=O)(=O)N2CCN(Cn3nc(C)sc3=S)CC2)c(C)c1	82	-9
C#CCn1c(C2CC(=O)N(c3ccccc3Br)C2)nc2ccccc21 (stereo not given)	75	-18
CC[n+]1c(C)sc2cc(SC)c(OC)cc21	1.8*	10
Cn1c(=O)c2c(SCC(=O)N3CCCC3)nc(C3CC3)nc2n(C)c1=O	105	6
CC(C)(C)c1ccc(Cn2c(=N)n(CC(O)c3ccco3)c3ccccc32)cc1 (stereo not given)	31	-4
O=C(CSc1nnc(NC(=O)Nc2ccccc2)s1)Nc1cccc(F)c1	118	.
N#Cc1ccc(CSc2nc(-c3cccs3)c3c(c2C(=O)O)CCCC3)cc1	0.1*	15
CCc1oc2ccccc2c1C(=O)c1cc(Br)c(O)c(Br)c1	4.4*!	.
Cc1ccc(CSc2nc(-c3cccs3)ccc2C#N)cc1	99	.
C=CC1=C(C(=O)O)N2C(=O)[C@@H](NC(=O)/C(=N\O)c3csc(N)n3)[C@H]2SC1 (stereo in doubt)	-0.4*	.
Cc1n[nH]c(C)c1CCCCCOc1ccccc1	0.0*	13
N#C/C(=C/c1ccc(-c2cc(C(=O)O)ccc2Cl)o1)C(=O)NCCc1c[nH]c2ccccc12	9.7*	20
CN(C)c1c[nH]c(=O)[nH]c1=O	96	5
Cc1ccc2oc(=O)c3cc(C(=O)N(C)Cc4ccco4)sc3c2c1	95	-3
CN(C)c1ccc(O)c2c1C[C@H]1C[C@H]3[C@H](N(C)C)C(=O)C(C(N)=O)=C(O)[C@@]3(O)C(=O)C1=C2O	-0.4*	.
O=C(O)/C=C/C(=O)c1ccc(C2CCCCC2)cc1	-0.9*	.
CCc1ccc2[nH]c3nc(C)cc(C)c3c(=O)c2c1	105	21
CCOc1cccc(C(=O)Oc2cccc3ccc(C)nc23)c1	80	6
O=C(COC(=O)c1cc[n+]([O-])cc1)c1ccc2[nH]c(=O)[nH]c2c1	94	-1
Brc1ccccc1-c1nc2ccccc2c2nc3ccccc3n12	111	9
CO/N=C(\C(=O)NC1C(=O)N2C(C(=O)OCOC(=O)C(C)(C)C)=C(/C=C\c3scnc3C)CSC12)c1csc(N)n1 (stereo not given)	5.1*	.
SMILES	Sa growth inh	S aureus helic
CC(NC(=O)c1cc(=O)c2ccccc2o1)C(c1ccccc1)N1CCOCC1 (stereo not given)	82	35*
Cc1c2oc3c(C)ccc(C(=O)N[C@@H]4C(=O)N[C@H](C(C)C)C(=O)N5CCC[C@H]5C(=O)N(C)CC(=O)N(C)[C@@H](C(C)C)C(=O)O[C@@H]4C)c3nc-2c(C(=O)N[C@@H]2C(=O)N[C@H](C(C)C)C(=O)N3CCC[C@H]3C(=O)N(C)CC(=O)N(C)[C@@H](C(C)C)C(=O)O[C@@H]2C)c(N)c1=O	-0.6*	.
N#Cc1ccc(COC(=O)CCc2nnc(-c3ccccc3)o2)cc1	89	-3
N#CCSc1nc2cc(Cl)ccc2c(=O)n1Cc1ccccc1	100	2
COc1cc(C=C2C(=O)NC(=O)NC2=O)cc(Br)c1OCc1c(C)no[n+]1[O-]	96	-12
COc1ccc(C2=Nn3c([n+](C)c4ccccc43)SC2)cc1	1.4*	22
O=C(Nc1ncnc2sccc12)c1cccs1	60	4
O=C(Cc1coc2ccc3ccccc3c12)Oc1ccc(-c2nnco2)cc1	96	15
COc1cccc(Cn2nnc3c(=O)[nH]c(C4CCCN(C(=O)c5ccc(C)cc5)C4)nc32)c1 (stereo not given)	79	.
CCOC(=O)c1c(C)nsc1NC(=O)c1csc(C)c1C	127	7
O=C(C1=NN(C2CCS(=O)(=O)C2)C(=O)CC1)N1CCc2ccccc21 (stereo not given)	89	-6
CCS(=O)(=O)C1=NN2C(=N)/C(=C\c3ccc(-c4ccccc4)o3)C(=O)N=C2S1	44*	-54
CCN1CCCC1CNCC(=O)Nc1ccc(C)c(Br)c1 (stereo not given)	98	0
Cc1cc(SCC(=O)N(C)C2CCS(=O)(=O)C2)nc2ccccc12 (stereo not given)	95	32
Cc1ccc(C)n1-c1nc(SCCCC(=O)O)n[nH]1	86	-8
Cc1onc(-c2ccccc2)c1C(=O)NC1CCCCC1NC(=O)c1c(-c2ccccc2)noc1C (stereo not given)	100	-18
Cc1cc(SCC(=O)c2cc(C)n(C)c2C)n2c(nc3ccccc32)c1C#N	99	5
Nc1nc2ccccc2n1Cc1ccccc1F	102	-13
CCN(CC)C(=O)Oc1ccccc1	114	9
CCc1nnc(NC(=O)c2ccc(S(=O)(=O)N3CCCC3)cc2)o1	111	5
CC(C)Cn1cnc2c(c(-c3ccccc3)c(-c3ccccc3)n2Cc2ccco2)c1=N	48*	0
CCCC(=O)c1ccc2[s+]c3ccccc3[n+](CCCN(C)C)c2c1	81	3
CCCCN1CCC(N)=NC1=O	93	-17
CC(C)N1CCc2c(sc(NC(=O)C3=COCCO3)c2C(N)=O)C1	88	42*
C=CCNC(=O)Nc1ccc(F)c(Cl)c1	105	25
CCN1CCN(C(=O)NC(C(=O)N[C@@H]2C(=O)N3[C@@H]2SC(C)(C)[C@@H]3C(=O)O)c2ccccc2)C(=O)C1=O (stereo not given in full)	-0.3*	.
CCc1ccc(-c2cc3c(=O)n(CC(=O)NC(C)CCc4ccccc4)nc(C)n3n2)cc1 (stereo not given)	106	-2
CN(C)/C=C/C(=O)c1ccccc1	84	10
O=C(/C=C/C=C/c1ccccc1)c1ccc(Cl)cc1	84	1
